Screening results: PubChem, National Center for Advancing Translational Sciences (NCATS)
TDP1 cell noCPT – qHTS for Inhibitors of human tyrosyl-DNA phosphodiesterase 1 (TDP1): qHTS in cells in absence of CPT | Potency, µM (doses to about 46.2 µM), for inactives: at the top dose activity change, negative = growth inhibition, hits mostly inhibitors | DT40 Tdp1-/- hTDP1 cells, no CPT, ATP luminescence, 48 h | AID 686978, 2013 | 420,000 tested, 15% active; further: on the % scale 0 is the no-effect control and ±100 the full control effect; nearly all actives have a fitted effect of over 55% in size
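Chicken DT40 Tdp1-/- cells complemented with human TDP1, screened without camptothecin (DMSO vehicle only), 400 cells/well. Compounds pin-transferred, cells incubated at 37 °C for at least 48 hr. Growth read as ATP-dependent luminescence (CellTiter-Glo, 30 min at RT).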
TDP1 inh – TDP1 (human) enzyme inhibition. recombinant TDP1, AlphaScreen DNA substrate cleavage. Potency, µM (highest dose often 130 µM), without a hit: top-dose activity change, negative = inhibition, most hits filed as inhibitors. Q9NUW8. 350,000 tested, 0.28% active; further: on the % scale 0 is the no-effect control and ±100 the full control effect; nearly all actives have a fitted effect of over 40% in size
Target sequence (Q9NUW8 whole entry, looked up): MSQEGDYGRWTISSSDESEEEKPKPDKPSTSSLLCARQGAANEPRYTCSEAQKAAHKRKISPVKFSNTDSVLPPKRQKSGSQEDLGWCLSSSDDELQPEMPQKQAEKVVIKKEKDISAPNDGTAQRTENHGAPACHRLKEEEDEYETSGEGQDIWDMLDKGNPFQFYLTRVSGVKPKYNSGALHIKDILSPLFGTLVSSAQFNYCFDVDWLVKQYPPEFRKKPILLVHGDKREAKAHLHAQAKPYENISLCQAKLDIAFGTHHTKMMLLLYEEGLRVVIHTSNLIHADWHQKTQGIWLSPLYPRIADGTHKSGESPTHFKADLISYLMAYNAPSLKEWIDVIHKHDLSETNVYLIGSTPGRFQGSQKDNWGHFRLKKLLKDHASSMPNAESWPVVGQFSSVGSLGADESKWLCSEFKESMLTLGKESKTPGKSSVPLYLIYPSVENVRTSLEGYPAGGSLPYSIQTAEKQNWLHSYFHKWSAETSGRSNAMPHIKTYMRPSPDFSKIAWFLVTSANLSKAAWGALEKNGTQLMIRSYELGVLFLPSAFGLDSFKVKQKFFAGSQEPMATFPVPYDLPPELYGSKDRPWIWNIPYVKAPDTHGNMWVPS
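Tdp1 1 nM final; 15 min RT w/ cpd; substrate 15 nM, 5 min; beads 10 ug/ml, 10 min; AlphaScreen read. Neg ctrl: no enzyme.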
ClpP mod – qHTS Assay for Activators of ClpP. ATP-dependent Clp protease proteolytic subunit (Bacillus subtilis (strain 168)), P80244. purified B. subtilis ClpP, FRET peptide cleavage, 20 min. Potency, µM (series often up to 57.5 µM), for the others: at the highest dose activity change, negative = active. 340,000 tested, 1.9% active. AID 651965, 2013; active means well fitted falling curve with a large enough effect; inconclusive means small, poorly fitted or top-dose-only effect; inactive means no such curve, though single readings can be large or run the other way; further: the source files actives as falling curves though it sought activators and does not explain the sign; nearly all actives have a fitted effect of over 65% in size
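Buffer: 100 mM Tris/HCl pH8, 100 mM KCl, 0.05% low protease BSA, 2.5% glycerol, 0.01% Tween-20. ClpP 10 microg/mL final; 20 min RT; delta FRET normalized to ADEP and DMSO controls.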
TDP1 cell CPT – DT40-hTDP1 cell growth loss with CPT; chicken DT40 Tdp1-/-;hTDP1 cells + 20 nM CPT, ATP luminescence, 48 h; Potency, µM (series often up to 46.2 µM), inactives show top-dose activity change, negative = growth inhibition, most hits filed as inhibitors; 420,000 tested, 12% active; further: on the % scale 0 is the no-effect control and ±100 the full control effect; nearly all actives have a fitted effect of over 55% in size
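Cell growth measured by CellTiter-Glo luminescence after a minimum 48 h, 37 C compound exposure with 20 nM CPT in Tdp1-knockout DT40 cells stably expressing hTDP1, seeded 400/well; qHTS titration format.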
An asterisk follows results filed as active; ? = inconclusive; · = no result given; ! = repeats disagree; [ ] = remark or other dose. The list is not random: actives were taken first. Their share in the collection is about 17%. Unless noted, the call rests on the fitted dose curve; in most records, active means well fitted curve in the direction sought with a large enough effect; inconclusive means small, poorly fitted or top-dose-only effect, or another doubt; inactive means no such curve, though single readings can be large; an effect the other way counts as inactive or inconclusive. Potency means the concentration at half of the fitted maximal effect.

SMILES	TDP1 cell noCPT	TDP1 inh	ClpP mod	TDP1 cell CPT
COc1cccc(CNC(=O)C2CCC(CNS(=O)(=O)c3ccc4c(c3)CCCC(=O)N4)CC2)c1 (stereo not given)	-22.2%	2.6%	-0.6%	-24.9%
Cc1ccc(C)c(N2CCN(S(=O)(=O)c3ccc4oc(=O)c5ncn(C)c5c4c3)CC2)c1	?	2.5%	-3.2%	?
COc1ccccc1-c1cc(C(F)(F)F)nc(S(=O)(=O)CCCC(=O)N2CCCCC2C)n1 (stereo not given)	4.11µM*	4.0%	-19.8%	4.11µM*
CCC(CO)Oc1cc(NCc2cccc(C(F)(F)F)c2)c2ncn(C(C)C)c2c1 (stereo not given)	?	6.4%	-1.5%	16.4µM*
O=C(NCCCN1CCCCC1)c1ccc2c(c1)NC(=O)c1ccccc1S2	?	7.2%	-0.4%	-24.7%
Cc1ccc(CN(C(=O)c2ccc(C(C)(C)C)cc2)c2ccccn2)o1	?	0.5%	0.2%	?
O=C(C1CCN(S(=O)(=O)c2ccccc2)CC1)N1CCN(c2ccccc2)CC1	20.6µM*	4.7%	-8.5%	?
O=C(c1ccccc1)C1CN(c2ccccc2)CC1c1ccc(Cl)cc1 (stereo not given)	16.4µM*	0.0%	-0.5%	?
CSc1cccc(NC(=O)CCCn2c(=O)c3cccn3c3cccnc32)c1	20.6µM*	4.3%	-9.9%	?
COc1ccc(CNC(=O)c2ccc3c(c2)N(Cc2ccccc2)C(=O)c2ccccc2S3=O)cc1 (stereo not given)	-1.9%	6.9%	-4.1%	-0.3%
CCN(CC)c1ccc(/C=N/Nc2nc3ccccc3[nH]2)cc1	4.61µM*	12.2%	?	3.26µM*
Cc1ccc(SC[C@H](C)CN2CC[C@H](NC(=O)OCc3ccccc3)CCC2=O)cc1	11.2µM*	·	-0.9%	15.8µM*!
COc1cc(-n2c(C)nc3ncn(-c4ccccc4)c3c2=O)cc(OC)c1OC	-24.2%	·	4.0%	-2.4%
N#Cc1nc(Nc2cc(Cl)cc(Cl)c2)nc(NC2CCCC2)n1	·	-3.6%	·	·
COc1ccc(C(=O)CSc2nnc(-c3ccc(C)cc3)o2)cc1	-18.9%	2.6%	-2.3%	-2.7%
Cc1ccc(S(=O)(=O)N2CCN(C)CC2)c(C)c1	-7.1%	0.0%	0.2%	-3.3%
COCC(=O)N1C[C@H]2CON(C)[C@H]2C[C@H]1c1cccc(-c2ccccc2OC)c1	8.2%	·	-1.5%	3.3%
COc1ccc(CNc2ncncc2-c2ccccc2CN(C)C)c(OC)c1	-22.9%	14.8%[56.1 µM]	·	-22.4%
O=C(NCc1ccc(Cl)cc1)c1ccc(CSCc2cccc(Cl)c2)o1	?	-10.4%	-3.0%	-26.0%
CCOC(=O)C1CCCN(C(=O)c2ccc(C)c(NC(=O)c3nsc4ccccc34)c2)C1 (stereo not given)	18.4µM*	2.7%	-2.1%	?
CCN1CCN(c2nc(-c3ccccn3)nc3ccccc23)CC1	20.6µM*	6.0%	-3.0%	?
S=C(Nc1cccc2ccccc12)NC1CCCCC1	16.4µM*	1.2%	·	?
Cc1c(N=Cc2ccco2)c(=O)n(-c2ccccc2)n1C	-6.2%	6.2%	-1.7%	-7.9%
O=C(C1COc2ccccc2O1)N1CCN(c2ccccc2)CC1 (stereo not given)	-28.1%	-1.0%	-2.5%	-27.7%
COc1ccc(-c2onc(C)c2C)cc1S(=O)(=O)Nc1cccc(C#N)c1	20.6µM*	2.6%	1.3%	23.1µM*
SMILES	TDP1 cell noCPT	TDP1 inh	ClpP mod	TDP1 cell CPT
Cc1ccc(-c2ccc(OC(=O)c3ccc(=O)[nH]c3)c(C)c2)cc1	-12.8%	·	1.7%	-17.0%
COC(=O)c1ccccc1NC(=O)c1nc(SCc2ccccc2C)ncc1Cl	0.6%	4.7%	-0.3%	5.2%
Cc1ccc(NC(=O)Cn2c(=O)oc3ccccc32)c(C)c1	13µM*	·	-2.5%	0.2%
CC(C)(C)C(=O)COC(=O)c1ccc2c(c1)C(=O)N(Cc1ccco1)C2=O	-18.9%	10.9%	·	-12.7%
CN(C)c1ccc(/C=C(\C#N)C(=O)c2ccccc2)cc1	-17.0%	0.0%	1.0%	-26.5%
Cc1ccc(N(CC(=O)N2CCc3ccccc32)S(=O)(=O)c2cccs2)cc1	18.4µM*	5.3%	-1.3%	?
CCOC(=O)C(C)Oc1cccc2c(=O)n(CC(=O)NCCc3ccccc3)ccc12 (stereo not given)	18.2%	·	-13.7%	-15.4%
O=C(Nc1cccc2c1CCCC2)C1CCN(c2nnnn2-c2ccccc2)CC1	16.4µM*	2.6%	0.1%	?
CCOc1ccc(NC(=O)Nc2nnc(CC)s2)cc1	4.2%	6.0%	28.2µM*	9.4%
CCOc1ccc(CCN2C(=O)C(=O)N([C@@H](Cc3ccccc3)CN3CCC[C@H]3CN3C(=O)C(=O)NC[C@@H]3Cc3ccccc3)C[C@@H]2Cc2ccccc2)cc1	23.1µM*	·	3.1%	?
CCc1nc2c(OCc3cccc(Cl)c3)cccn2c1N(C)C(C)=O	?	·	-1.9%	?
O=C(Nc1cccc(S(=O)(=O)N2CCCCC2)c1)c1c2c(nc3ccccc13)CCN(Cc1ccccc1)C2	18.4µM*	4.2%	-5.1%	20.6µM*
COc1ccc(OC)c(CNC(=O)C2CCN(c3nc4ccccc4nc3C(F)(F)F)CC2)c1	1.0%	-2.6%	-0.1%	-11.2%
CC1Cc2cc(/C=C3/SC(N4CCC(C(N)=O)CC4)=NC3=O)ccc2O1 (stereo not given)	18.4µM*	·	·	14.6µM*
CC(N)c1csc(Nc2ccc(C(=O)NCCCO)cn2)n1 (stereo not given)	-10.7%	·	-14.2%	-13.6%
CC(C)NC(=O)c1ccc2c(=O)n(C3CCCC3)c(=S)[nH]c2c1	-13.5%	1.0%	0.0%	-19.6%
Cc1cc(C)c(C)c(S(=O)(=O)N(C)CCc2ccccn2)c1C	23.1µM*	-0.2%	-1.7%	?
COC(=O)c1scc(C)c1S(=O)(=O)Nc1ccc(C)cc1	?	4.1%	·	-23.3%
C[C@]12c3[nH]c4ccccc4c3CCN1C(=O)C(CC(=O)NCC13CC4CC(CC(C4)C1)C3)C[C@@H]2C(=O)N1CCOCC1 (stereo not given in full)	23.1µM*	2.9%	-1.6%	16.4µM*
O=S(=O)(c1ccc(Cl)cc1)N1CCC(c2ccncc2)CC1	?	8.3%	-1.3%	?
COc1ccc(C2Nc3ccccc3C(=O)N2c2ccccc2F)cc1COc1ccc(NC(C)=O)cc1 (stereo not given)	17.8µM*	0.5%	3.5%	11.2µM*
COC(=O)c1cc(CNC(=O)c2ccccc2F)cc(NC(=O)c2ccccc2OC)c1	23.1µM*	·	·	-16.6%[9.04 µM]
Cc1ccc(-n2nc3c(=O)n(C(C)C(=O)NCc4ccc(OC(C)C)cc4)nc(C)c3c2C)cc1 (stereo not given)	13µM*	0.0%	-0.9%	16.4µM*
CC(=O)NC(=C(Cl)Cl)S(=O)(=O)c1ccccc1	8.2µM*	6.0%	-1.9%	11.6µM*
Cc1ccc(F)c(Oc2cc(NN3CCCCC3)c([N+](=O)[O-])cc2[N+](=O)[O-])c1	?	·	-3.2%	?
Cc1cc(N)n2ncc(-c3ccccc3)c2n1	-13.1%	2.3%	-12.1%	-8.7%
COc1ccc2c3c(n(C(=O)OC(C)(C)C)c2c1)C1CC=C(COC(C)=O)CN1CC3 (stereo not given)	16.4µM*	·	?	16.4µM*
